# Giardia killer: Giardia lamblia killing; Giardia lamblia trophozoite viability; hit rate 0.15% among 340,000; activity change, % at 7.66 µM, hits read low; in the data active = activity change below about -80%; inconclusive = between about -30% and that limit;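 also: parasites exposed to compound for two days anaerobically before the ATP read; % is scaled to controls: 0 for no effect and ±100 for the full control effect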
#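 Media and compound were dispensed first, then trophozoites at 100 cells/well; plates sat 48 hrs at 37 deg C without oxygen before ATP luminescence reagent was added and read after 15-30 min at room temperature.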
# HT1080-NT tox: kills 2HG-producing HT-1080-NT fibrosarcoma cells. HT-1080-NT fibrosarcoma viability, CellTiter-Glo ATP luminescence, 48 h. Potency, µM (top dose mostly 46.1 µM), inactives show at the top dose activity, negative = less viability, usual class: cytotoxic. hit rate 1.6% among 360,000;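 also: NT is the 2HG producing partner of a matched IDH1 knockdown line; potency is read from the fitted curve at half-maximal effect; 0% = DMSO-treated cells and -100% = media-only wells without cells; nearly all actives have a fitted effect of over 55% in size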
#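 Compounds were tested in concentration-response format on HT-1080-NT cells for 48 hours at 37 degrees C. Cell viability came from CellTiter-Glo luminescence; curves were classified by r2, response magnitude and activity.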
# HepG2 viability: HepG2 cytotoxicity, counter-screen for TGF-b inhibitors; HepG2 CAGA-GFP viability, ATP luminescence, 18 h; Potency, µM (titrated, usually from 46.1 µM), inactives show at the highest dose activity change, negative = cytotoxicity, actives largely listed as cytotoxic; hit rate 0.76% among 410,000; also: potency is read from the fitted curve at half-maximal effect
#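 CellTiter-Glo luminescence gave cytotoxicity after 18 hours at 37 degrees C. The cells were HepG2 CAGA-GFP in 1% FBS DMEM, stimulated with 500 pg/mL TGF-beta after compound addition. %Activity was normalised to no-cell wells (complete cell-killing) and DMSO (no toxicity), and curves were fitted and classified.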
# HT1080 IDH1KD tx: toxicity to HT-1080 IDH1 knockdown cells (counter line). HT-1080 IDH1 knockdown viability, ATP luminescence, 48 h. Potency, µM (doses to about 46.1 µM), inactives show at the top dose activity, negative = toxicity, usual class: cytotoxic. hit rate 2% among 360,000;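 also: potency is read from the fitted curve at half-maximal effect; 0% = DMSO wells and -100% = cell-free medium wells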
#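 After a 2 h attachment period, IDH1KD HT-1080 cells took pin-transferred compound for 48 h at 37 °C; ATP-based luminescence after 10 min room-temperature reagent incubation reported viability.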
# IL1B secr inh: inhibitors of inflammasome signaling (IL-1 beta secretion). THP-1 LPS/ATP IL-1B secretion, AlphaLISA, 16 h; active compounds read low. activity change, % at 57.5 µM. hit rate 4.7% among 360,000. AID 743279; in the data active = activity change below about -50%; inconclusive = mostly about -30% to -49%; also: % is scaled to controls: 0 for no effect and ±100 for the full control effect
#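 THP-1 cells pretreated 1 hr with compounds (up to 57.5 uM final), then stimulated with LPS (250 ng/mL final) plus ATP (1.25 mM final); secreted IL-1B measured by AlphaLISA after 16 hr, decreased signal indicating inhibition.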
# TGFb inhibitor: inhibitors of TGF-b signaling; HepG2 CAGA-GFP TGF-b/SMAD3 reporter, GFP fluorescence, 18 h; TGF-beta stimulated, 500 pg/mL final; Potency, µM (highest dose often 46.1 µM), without a hit: at the top dose activity, negative = inhibition, hits mostly inhibitors; AID 588855; hit rate 1.2% among 410,000; also: potency is read from the fitted curve at half-maximal effect; % is scaled to controls: 0 for no effect and ±100 for the full control effect; nearly all actives have a fitted effect of over 65% in size
#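 Smad-responsive CAGA-GFP expression was quantified in HEPG2 cells exposed to compounds and 500 pg/mL final TGF-beta for 18 h at 37 degrees C; unstimulated wells defined full inhibition.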
# An asterisk follows results filed as active; ? = inconclusive; . = not tested or not shown; ! = repeats disagree; [ ] = remark or other dose. A selection: hits, their analogues and other compounds. The true share with any hit is near 6.5%. Unless noted, calls follow the shape of the dose curve; as a rule, active = well fitted curve in the direction sought with a large enough effect; inconclusive = small, poorly fitted or top-dose-only effect, or another doubt; inactive = no such curve, though single readings can be large; an effect the other way counts as inactive or inconclusive.
SMILES,Giardia killer,HT1080-NT tox,HepG2 viability,HT1080 IDH1KD tx,IL1B secr inh,TGFb inhibitor
Cc1[nH]c2ccc(C(=O)NCCN3CCCCCC3)cc2c1C,8.4,8.2%,-53.9%,12.1%,-19.8,1.0%
O=S1(=O)CCOC[C@H](CC2CCCCC2)N1Cc1ccccc1,4.2,17.4%,-2.3%,4.4%,1.9,?
Oc1ccc(C=Nc2ccc(N3CCOCC3)cc2)c(O)c1,0.6,-9.5%,-2.6%,-16.0%,2.7,-36.7%
CCOc1ccc(C(=O)/C=C/c2ccc(OC)c(OC)c2)cc1,-7.8,-12.9%,6.5%,-15.7%,-105.9*,-29.2%
Cc1ccc2[nH]c3c(N4CCN(Cc5ccccc5)CC4)ncnc3c2c1,17.9,?,7.94µM*,20.6µM*,?,?
COc1ccc2nc(NC(=O)c3cnccn3)sc2c1,1.1,11.2µM*,-41.9%,7.94µM*,-4.1,5.8%
O=C1CCC(=O)N1CC(O)COc1ccccc1 (stereo not given),-9.6,13.9%,-14.0%,7.8%,26.1,-5.5%
O=C(Nc1ccccc1)c1nnsc1S(=O)c1ccc(Cl)cc1 (stereo not given),0.0,?,-88.6%,-22.3%[9.24 µM],-107.3*,?
CCC(=NCCc1c(C)[nH]c2ccccc12)C1=C(O)CC(c2ccccc2)CC1=O (stereo not given),13.4,?,-17.2%,8.2µM*,?,?
CC(C)COc1ccc(C(=O)Nc2ccc([N+](=O)[O-])cc2)cc1,-28.8,14.3%,11.6%,-1.5%,0.4,-7.8%
C/C(=N\Nc1ccccn1)c1ccc2c(c1)OCO2,-8.0,-2.3%,-24.5%,1.7%,-5.8,2.7%
O=C1C(Cl)=C(Nc2ccc(F)cc2)C(=O)N1CCc1ccccc1,-1.6,6.8%,0.1%,-0.1%,-147.6*,2.2%
O=C(N/N=C/c1ccsc1)c1cc(-c2ccncc2)nc2ccccc12,3.7,4.61µM*,9.3%,?,3.9,?
Cc1ccc([N+](=O)[O-])cc1NC(=O)CN(C1CCCCC1)S(=O)(=O)c1ccc(Cl)cc1,-20.8,-0.5%,-6.7%,0.1%,8.8,?
Cc1cc(C)cc(NC(=O)Nc2ccc3c(c2)N(C)C(=O)CS3)c1,-1.4,-18.8%,-7.8%,-15.4%,-50.2*,-13.9%
CCC(=O)NNC(=S)NC(=O)c1ccc(C)cc1,14.4,-4.0%,-20.7%,-24.6%,-60.7*,?
Cc1nc2ccccc2n1CC(=O)NCCN1CCCC1,16.3,2.2%,-10.1%,-12.4%,10.9,-18.7%
Cc1noc(-c2ccc(N(C)Cc3ccccc3)c([N+](=O)[O-])c2)n1,.,.,-18.4%,.,.,?
Cc1ccc(-c2noc(CCCC(=O)Nc3cccnc3)n2)cc1,18.8,-1.1%,-26.6%,23.1µM*,45.3,6.6%
Cc1cccc(/C=C/c2cccs2)n1,.,.,-25.0%,.,.,?
O=C1c2[nH]nc(-c3ccc(Br)cc3)c2C(c2cccc(O)c2)N1c1ccc(Cl)cc1 (stereo not given),.,.,14.1µM*,.,.,7.08µM*
Cc1ccc(S(=O)(=O)CCC(=O)c2cccc([N+](=O)[O-])c2)cc1,-0.7,?,-66.9%,6.51µM*,-98.0*,11.2µM*
CC1=C(C(=O)Nc2ccccc2)C(c2cccnc2)n2nc(-c3cccnc3)nc2N1 (stereo not given),-9.4,13.4%,-2.3%,1.9%,-4.0,4.2%
O=C(NCc1ccccn1)c1ccc(Cl)cc1Cl,-5.3,0.5%,-35.1%,1.3%,-8.8,?
O=C1/C(=C/c2ccc(N3CCOCC3)o2)SC(=Nc2ccccc2)N1CCc1c[nH]c2ccccc12,-14.2,7.31µM*,12.6µM*,4.11µM*,-99.5*,-0.9%
SMILES,Giardia killer,HT1080-NT tox,HepG2 viability,HT1080 IDH1KD tx,IL1B secr inh,TGFb inhibitor
CC1CCCCC1NC(=S)Nc1ccc(SC(F)F)cc1 (stereo not given),12.2,?,-38.2%,?,-80.2*,?
Cc1nn(Cc2c(F)c(F)c(F)c(F)c2F)c(C)c1NC(=O)c1nn(C)cc1[N+](=O)[O-],-7.7,-11.1%,-21.1%,-21.8%,35.6,-26.5%
S=C(Nc1ccc(Br)cc1)NC1CCCC1,11.8,-10.0%,-22.9%,-9.3%,-62.0*,?
CC(O)(c1ccccc1)c1nc(-c2cccc(C(F)(F)F)c2)cs1 (stereo not given),.,?,-60.5%,?,-7.2,?
NNC(=O)c1[nH]c2ccc(Br)cc2c1-c1ccccc1,-6.2,9.2µM*,-26.7%,14.6µM*,14.3,?
CCCCCCC[C@@H](C/C=C/CCC(=O)O)OC,9.7,0.6%,-27.1%,-2.5%,45.3,-0.8%
COc1ccccc1C1Nc2ccccc2NC2=C1C(=O)CC(C)(C)C2 (stereo not given),-17.4,5.6%,7.2%,1.0%,-12.1,-7.3%
O=C(COC(=O)c1ccccc1C(=O)c1ccc(Cl)c([N+](=O)[O-])c1)NC1CCCCCC1,-3.0,8.91µM*,-78.1%,3.16µM*,-107.4*,?
CCOc1ccc(-c2nc(C#N)c(N3CCCCCC3)o2)cc1,-5.5,-13.1%,-21.5%,6.9%,-60.7*,?
COC(=O)c1nnn(CC(=O)NC(=O)Nc2ccc(F)cc2)c1C(=O)OC,0.5,6.7%,-31.8%,7.4%,-7.2,?
NC(=O)c1sc2nc3c(c(-c4ccc(Cl)cc4)c2c1N)CCCC3,-10.7,?,-18.8%,?,-17.3,?
O=C(O)c1ccc(Nc2nc(-c3ccccc3)nc3ccccc23)cc1,1.5,-26.5%,-29.3%,-16.4%,10.2,-9.7%
COc1cc(CNCCc2ccccc2)cc(Cl)c1OCc1ccccc1,-5.7,13µM*,-148.8%,?,-103.9*,?
O=C(COc1ccccc1)NNc1nc2c(F)cc(F)cc2s1,-10.8,11.3%,-3.8%,0.1%,7.9,29.4%
Cc1ccc(C(=O)n2c3ccccc3c3ccccc32)cc1,1.9,?,-6.8%,6.51µM*,42.9,-9.4%
COc1ccc2nc(/N=C/c3cccc(OC)c3O)sc2c1,6.5,9.4%,-8.5%,-4.2%,14.5,0.1%
C=CCc1c(C)nc(-c2ccccc2)nc1Nc1ccccc1O,0.8,?,-28.9%,16.4µM*,-28.4,?
CCC(C)C(=O)OC1CCC=C2C=CC(C)C(CCC3CC(O)CC(=O)O3)C21 (stereo not given),13.2,11.6µM*,-38.7%,?,67.5,-3.2%
